Records with an inconclusive call do not appear. Unmarked numbers belong to inactive results. Active and inactive are the calls of the source. Calls come from the whole dose curve; as a rule, active = well fitted cell-killing curve with a large enough effect; inconclusive = small, poorly fitted or top-dose-only effect, or effect the other way; inactive = no such curve, though single readings can be large or run the other way.
Potency is the fitted concentration of half-maximal effect.

The experiment is described as follows: Quantitative High-Throughput drug screen in 47 multiple myeloma cell lines against the NCATS MIPE library collection: H1112_PLB cell viability assay (AID 1918967; note: nearly all actives have a fitted effect of over 30% in size). The settings on record: H1112 myeloma cells viability, ATP luminescence, 48 h; series mostly up to 45.8 µM; viability: at the top concentration. Put shortly:
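Myeloma cells (500 per well) were exposed to MIPE 4.0 compounds by pin transfer and incubated 48 hours at 37C, 5% CO2. Viability was read as ATP by CellTiter-Glo luminescence, normalised to DMSO (100%) and media-only (0%) wells.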
As to `Cc1ccc(C(N)=O)cc1Nc1nccc(-c2cn(C(C)C)c3cnccc23)n1`, the Potency was 3.32 µM (active).

Turning to `N#CCNC(=O)c1ccc(-c2ccnc(Nc3ccc(N4CCOCC4)cc3)n2)cc1`, the Potency is 18.7 µM (active).

Take `c1ccc2c(CCNc3ccc(Nc4ccncc4)cc3)c[nH]c2c1`: the Potency was 18.7 µM (active).

With `C#Cc1cccc(Nc2ncnc3cc(OC)c(OCCCCCCC(=O)NO)cc23)c1`, the Potency is 0.296 µM (active).

Take `CN(c1ncccc1CNc1nc(Nc2ccc3c(c2)CC(=O)N3)ncc1C(F)(F)F)S(C)(=O)=O`: the Potency is 5.9 µM (active).

In the case of `COC(=O)C[C@](O)(CCCC(C)(C)O)C(=O)O[C@@H]1C(OC)=C[C@]23CCCN2CCc2cc4c(cc2[C@H]13)OCO4`, the “viability” value was 107%.

For the molecule `CCN(CC)CCCCNc1ncc2cc(-c3cc(OC)cc(OC)c3)c(NC(=O)NC(C)(C)C)nc2n1`, the Potency is 23.5 µM (active).

Turning to `Cc1ccc(NC(=O)C2(c3ccc4c(c3)OC(F)(F)O4)CC2)nc1-c1cccc(C(=O)O)c1`, the Potency is 0.118 µM (active).

As to `CCCCN1CCC(CNC(=O)c2c3n(c4ccccc24)CCCO3)CC1`, the Potency is 9.35 µM (active).

For the molecule `Fc1cc(-c2cccc3ncc(-c4cnn(C5CCNCC5)c4)nc23)cc(F)c1CN1CCOCC1`, the Potency is 23.5 µM (active).

With `CCCn1c(=O)c2[nH]c(-c3cnn(Cc4cccc(C(F)(F)F)c4)c3)nc2n(CC)c1=O`, the “viability” value is 98.4%.

As to `COc1ccc(-n2nc(C(N)=O)c3c2C(=O)N(c2ccc(N4CCCCC4=O)cc2)CC3)cc1`, the “viability” value is 138%.

In the case of `O=C(CCCCCCNC(=O)c1cnc(N(c2ccccc2)c2ccccc2)nc1)NO`, the Potency was 13.2 µM (active).

These data come from PubChem BioAssay (NCATS).
